Marburg entry inh = blocks Marburg virus binding to or entry into cells. Marburg virus pseudotyped entry inhibition, cell reporter. Potency, µM (doses to about 37.8 µM), actives largely listed as inhibitors. 1.8% of 300,000 active. AID 540276; calls by dose curve; tested in HEK293 cells
HCV inh = blocks hepatitis C virus; Huh7.5.1 HCVcc-Cre infection, luciferase reporter, 44 h; Potency, µM (highest dose often 41.8 µM), most hits filed as inhibitors; 3.4% of 340,000 active; active means well fitted inhibition curve with a large enough effect; inconclusive means small, poorly fitted or top-dose-only effect, or another doubt; inactive means no such curve, though single readings can be large or run the other way
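HCVcc-Cre virus at an moi near 0.5 was added right after compound to cells cultured 4 h from seeding (1,000 cells/well). Luciferase activity was determined 44 h later, 15 min after substrate addition at RT.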
CHX counter = counter-screen for Shiga toxin inhibitors: cycloheximide protein synthesis inhibition; 12% of 300,000 active; max response, %; cell reporter, cycloheximide protein synthesis inhibition counterscreen; in the data active means max response mostly above about 13%, no sharp cut-off; inactive means mostly below about 14%; further: read at 38.3 µM for the half of the compounds with a filed dose
FMDV inh = foot and mouth disease virus antiviral activity. Potency, µM (top dose mostly 57.9 µM), most hits filed as inhibitors. FMDV antiviral cell-based qHTS. 1.2% of 410,000 active; calls by dose curve; tested in HEK293T cells; further: read-out not given here; nearly all actives have a fitted effect of over 45% in size
Shiga inhibitor = inhibitors of Shiga toxin in Vero cells. 9.2% of 290,000 active. Vero cells, Shiga toxin protein synthesis inhibition reporter. inhibition, % at 38.7 µM. AID 2315; in the data active means inhibition mostly above about 28%, no sharp cut-off; inactive means mostly below about 43%
LASV entry inh = inhibitors of Lassa virus binding or cell entry; Potency, µM (titrated, usually from 37.9 µM), most hits filed as inhibitors; Lassa virus pseudotype entry inhibition, cell reporter; 1.2% of 300,000 active; calls by dose curve; tested in HEK293 cells; further: nearly all actives have a fitted effect of over 50% in size
A number is an active result; ! = not confirmed by another sample; [ ] = remark or other dose. Most compounds without a hit are left out; they make up all but 13% or so of the library.

How did O=C(CN1CCOCC1)Nc1ccc(-c2nc3ccccc3[nH]2)cc1 do in these assays?
Marburg entry inh: inconclusive; HCV inh: inactive; CHX counter: 27; FMDV inh: inactive; Shiga inhibitor: 76; LASV entry inh: inactive

How did C=CCn1c(-c2ccccc2)c[nH]c1=S do in these assays?
Marburg entry inh: inactive; HCV inh: inactive; CHX counter: 50.4; FMDV inh: inactive; Shiga inhibitor: 78.0; LASV entry inh: inactive

Results for Nn1c(SCC(=O)Nc2ccc(F)cc2)nnc1C1CCCCC1 ?
Marburg entry inh: inactive; HCV inh: inactive; CHX counter: inactive; FMDV inh: inactive; Shiga inhibitor: inactive; LASV entry inh: inactive

What do the screens show for `N#Cc1ccsc1NC(=O)COc1ccc(-c2nnco2)cc1`?
Marburg entry inh: inactive; HCV inh: inactive; CHX counter: 35; FMDV inh: inactive; Shiga inhibitor: 99; LASV entry inh: inactive

What do the screens show for `NC(=O)C1CCN(c2ccc(S(=O)(=O)N3CCCCC3)cn2)CC1`?
Marburg entry inh: inactive; HCV inh: inactive; CHX counter: inactive; FMDV inh: inactive; Shiga inhibitor: inactive; LASV entry inh: inactive

Results for C=CCN1CC[C@]23c4c5ccc(O)c4O[C@@H]2/C(=N/N=C2\CC[C@@]4(O)C6Cc7ccc(O)c8c7[C@@]4(CCN6CC=C)[C@@H]2O8)CC[C@@]3(O)C1C5 ?
Marburg entry inh: 4.47µM; LASV entry inh: 16.4µM

What do the screens show for `CCOC(=O)C(NC(=O)c1ccccc1F)(Nc1cc(C)on1)C(F)(F)F` (stereo not drawn)?
Marburg entry inh: inactive; HCV inh: inactive; CHX counter: inactive; FMDV inh: inactive; Shiga inhibitor: inactive; LASV entry inh: inactive

Results for O=C(CSc1nc(-c2ccc(Cl)cc2)cs1)Nc1cccc([N+](=O)[O-])c1 ?
HCV inh: 13µM; CHX counter: 38; FMDV inh: inactive; Shiga inhibitor: 54

How did O=C(CCC1CCCCC1)Nc1ccccc1O do in these assays?
Marburg entry inh: inactive; HCV inh: inactive; CHX counter: 39; FMDV inh: inactive; Shiga inhibitor: 107; LASV entry inh: inconclusive

What do the screens show for `COC(=O)C(Cc1cnc(Cl)s1)(C(=O)OC)c1ccc([N+](=O)[O-])cc1[N+](=O)[O-]`?
Marburg entry inh: inconclusive; HCV inh: inactive; CHX counter: inactive; FMDV inh: inconclusive; Shiga inhibitor: inactive; LASV entry inh: inactive

What do the screens show for `Cc1cc(NC(=O)c2cccs2)no1`?
Marburg entry inh: inconclusive; HCV inh: inactive; CHX counter: 33; FMDV inh: inactive; Shiga inhibitor: 57; LASV entry inh: inconclusive

How did CC(OC(=O)c1ccc2c(=O)n3c(nc2c1)CCCCC3)C(=O)Nc1ccc(Cl)cn1 (stereo not drawn) do in these assays?
Marburg entry inh: inconclusive; HCV inh: inactive; CHX counter: inactive; FMDV inh: inactive; Shiga inhibitor: inactive; LASV entry inh: inactive

What do the screens show for `O=C1C=CC(=O)c2c(O)c(CO)c(CO)c(O)c21`?
Marburg entry inh: inconclusive; HCV inh: inactive; FMDV inh: 35µM; LASV entry inh: inactive

What do the screens show for `COc1cccc(CNCc2ccccn2)c1OC`?
Marburg entry inh: inactive; HCV inh: inactive; CHX counter: inactive; Shiga inhibitor: inactive; LASV entry inh: inactive

How did CC(=O)Oc1ccc(-c2csnn2)cc1 do in these assays?
Marburg entry inh: inactive; HCV inh: inactive; CHX counter: inactive; FMDV inh: inactive; Shiga inhibitor: inactive; LASV entry inh: inactive

Results for Cc1cc2oc(=O)cc(CN3CCN(S(=O)(=O)c4cccs4)CC3)c2cc1C ?
Marburg entry inh: 14µM; HCV inh: inconclusive; CHX counter: inactive; FMDV inh: inconclusive; Shiga inhibitor: inactive; LASV entry inh: 14µM

How did CC(=O)Cc1nsc(NC(=O)c2ccc(Br)o2)n1 do in these assays?
Marburg entry inh: inactive; HCV inh: inactive; CHX counter: inactive; Shiga inhibitor: inactive; LASV entry inh: inactive

How did CCCCOc1ccc(N=Nc2ccc(N)nc2N)cn1 do in these assays?
HCV inh: inactive; CHX counter: 18; FMDV inh: inactive; Shiga inhibitor: inactive

Results for COc1ccc(CNc2ncncc2-c2ccoc2)c(OC)c1 ?
FMDV inh: inactive

How did O=C(CSc1nnc(NC(=O)c2ccco2)s1)Nc1ccc(F)cc1 do in these assays?
Marburg entry inh: inactive; HCV inh: inactive; CHX counter: inactive; FMDV inh: inactive; Shiga inhibitor: inactive; LASV entry inh: inactive

How did COC(=O)c1ccc(NC(=O)Nc2ccc3c(c2)OCO3)cc1 do in these assays?
Marburg entry inh: inconclusive; HCV inh: inactive; CHX counter: 49.9; FMDV inh: inactive; Shiga inhibitor: 87.0; LASV entry inh: inactive

Results for CS(=O)(=O)N1CCN(C(=O)c2ccc(F)cc2)CC1 ?
Marburg entry inh: inactive; HCV inh: inactive; CHX counter: inactive; FMDV inh: inactive; Shiga inhibitor: inactive; LASV entry inh: inactive

Results for C[C@@H](C(=O)Nc1ccc2c(c1)OCCO2)n1c(=O)[nH]c2ccccc2c1=O ?
HCV inh: inactive; CHX counter: 49; FMDV inh: inconclusive; Shiga inhibitor: 147

How did Cc1ccc(C(=O)Nc2nc3ccccc3[nH]2)cc1 do in these assays?
Marburg entry inh: 1.4µM; HCV inh: inactive; CHX counter: inactive; FMDV inh: 11µM; Shiga inhibitor: inactive; LASV entry inh: inconclusive

What do the screens show for `CCOC(=O)c1c(C)[nH]c(N=Nc2cccc(C)c2)c1C`?
Marburg entry inh: inconclusive; HCV inh: inactive; CHX counter: 64.2; Shiga inhibitor: 130.3; LASV entry inh: inactive

What do the screens show for `Cc1nc(N2CCN(Cc3ccccc3)CC2)nc2c1C(=O)CCC2`?
Marburg entry inh: inconclusive; HCV inh: inconclusive; CHX counter: inactive; FMDV inh: 25.1µM; Shiga inhibitor: inactive; LASV entry inh: inactive

What do the screens show for `COc1ccc(Cn2c(=S)[nH]c3ccccc32)cc1`?
Marburg entry inh: inactive; HCV inh: inactive; CHX counter: inactive; FMDV inh: inactive; Shiga inhibitor: inactive; LASV entry inh: inactive

What do the screens show for `O=C(COC(=O)C1CCC(=O)N1)Nc1cc(Cl)ccc1Cl` (stereo not drawn)?
Marburg entry inh: inconclusive; HCV inh: inactive; CHX counter: inactive; FMDV inh: inactive; Shiga inhibitor: inactive; LASV entry inh: inactive

What do the screens show for `CC(=O)c1ccc(NC(=O)c2ccc(C)c(Br)c2)cc1`?
Marburg entry inh: inconclusive; HCV inh: inconclusive; CHX counter: 59.8; FMDV inh: inactive; Shiga inhibitor: 73.5; LASV entry inh: inconclusive

How did CC(C)n1c(SCC(=O)Nc2ccccc2N2CCOCC2)nc2c1c(=O)n(C)c(=O)n2C do in these assays?
Marburg entry inh: inactive; HCV inh: inconclusive; CHX counter: inactive; FMDV inh: inactive; Shiga inhibitor: inactive; LASV entry inh: inactive

What do the screens show for `Cc1nc(N2CCN(c3ccccc3)CC2)[nH]c(=O)c1Cc1cccc2ccccc12`?
CHX counter: inactive; Shiga inhibitor: inactive

What do the screens show for `CC1=C(C#N)S(=O)(=O)C(C#N)C(c2ccccc2)C1` (stereo not drawn)?
Marburg entry inh: inactive; HCV inh: inactive; CHX counter: inactive; FMDV inh: inactive; Shiga inhibitor: inactive; LASV entry inh: inactive

What do the screens show for `Clc1ccc(N2CCN(c3ncnc4c3nc3n4CCCC3)CC2)cc1`?
FMDV inh: inconclusive; LASV entry inh: inactive

How did COc1cccc(NS(=O)(=O)c2ccc3[nH]cc(C(=O)NCCc4ccc(C)cc4)c(=O)c3c2)c1 do in these assays?
FMDV inh: inactive; LASV entry inh: inactive

Results for CCN(CC)S(=O)(=O)c1csc(C(=O)OCC(=O)c2ccccc2)c1 ?
Marburg entry inh: inactive; HCV inh: inactive; CHX counter: 32.8; FMDV inh: inactive; Shiga inhibitor: 41.1; LASV entry inh: inactive

Results for CC(C)OC(=O)CSc1nnnn1-c1ccc2c(c1)OCCO2 ?
Marburg entry inh: inactive; HCV inh: inactive; CHX counter: 35.4; Shiga inhibitor: 64.1; LASV entry inh: inactive
